Growth inhibition, inhibition and outcome data for 20 compounds are collected here from PubChem BioAssay.

Unmarked numbers belong to inactive results. For some of these results: Potency and affinity values are given separately. Calls of active or inactive are those of the source. Unless noted, the rule behind the calls is not given here.

Assay [1] is described as follows: antimalarial activity against Dd2 strain (AID 2302;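 active = growth inhibition above 50% at the single 2 µM test dose, taken to imply half-maximal potency below 2 µM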;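 note: 0% = DMSO untreated growth and 100% = chloroquine plus artemisinin killed control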). The note with it: P. falciparum Dd2 in RBCs, LDH growth readout, 72 h; at 2 µM; hits give high values.
The nature of assay [2]: human hepatoma cell viability loss – ATP luminescence, cytotoxicity control for P. falciparum antimalarial project, primary screen (AID 2303;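 active = inhibition above 50%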;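 note: 0% = DMSO wells and 100% = digitonin-killed cells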). To be noted: HepG2 viability, 24-48 h, at 10 µM, hits give high values.
In assay [3] the target is L-lactate dehydrogenase (Plasmodium falciparum (isolate CDC / Honduras)) (UniProt Q27743). The experiment in a line: PfLDH activity inhibition – cell lysate, 3D7 strain, counter-screen for P. falciparum growth inhibition project (AID 2304).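 Note: 0% = vehicle and 100% = reference inhibitor.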 To be noted: P. falciparum 3D7 crude extract, LDH APAD/NBT absorbance; at 2 µM; hits give high values.
The nature of assay [4]: inhibition of 3D7 malaria parasite growth – strain 3D7 (AID 2306).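 Note: 0% = DMSO wells and 100% = chloroquine plus artemisinin control wells.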 The note with it: P. falciparum 3D7 erythrocytic growth, LDH absorbance, 72 h; at 2 µM; hits give high values.
The target of assay [5] is Calcium-dependent protein kinase 1 (Plasmodium falciparum (isolate 3D7)) (UniProt P62344). The experiment in a line: PfCDPK1 kinase inhibitors, biochemical, TCAMS library (AID 1159585; cut-off not given, nearly all actives have IC50 up to about 0.98 µM;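 note: inhibitors leave more ATP so luminescence rises with inhibition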). To be noted: recombinant PfCDPK1, Kinase-Glo ATP depletion luminescence.
The target of assay [6] is Plasmodium falciparum protein kinase 6 (PK6, PF3D7_1337100) (UniProt Q8IDW1). The experiment in a line: PfPK6 kinase inhibitors, biochemical, TCAMS library (AID 1159586). The note with it: recombinant PfPK6, Kinase-Glo ATP depletion luminescence. (In general: Kinase-Glo measures the ATP left after a reaction by luminescence.)
Assay [7] has as its target Protein kinase 7 (PK7), Plasmodium falciparum 3D7 (PF3D7_0213400) (UniProt Q7YTF7). The experiment in a line: inhibition of Plasmodium PK7 catalytic activity – biochemical, TCAMS antimalarial set, Kinase-Glo luminescence (AID 1159587). To be noted: recombinant PfPK7, Kinase-Glo ATP depletion luminescence.
Assay [8] concerns the target Calcium-dependent protein kinase 4 (Plasmodium falciparum (isolate 3D7)) (UniProt Q8IBS5). The experiment in a line: PfCDPK4 kinase inhibitors, biochemical, TCAMS library (AID 1159588; cut-off not given, nearly all actives have IC50 up to about 0.91 µM). The note with it: recombinant PfCDPK4, Kinase-Glo ATP depletion luminescence.

L-lactate dehydrogenase (Plasmodium falciparum (isolate CDC / Honduras)), sequence (Q27743 whole entry, looked up): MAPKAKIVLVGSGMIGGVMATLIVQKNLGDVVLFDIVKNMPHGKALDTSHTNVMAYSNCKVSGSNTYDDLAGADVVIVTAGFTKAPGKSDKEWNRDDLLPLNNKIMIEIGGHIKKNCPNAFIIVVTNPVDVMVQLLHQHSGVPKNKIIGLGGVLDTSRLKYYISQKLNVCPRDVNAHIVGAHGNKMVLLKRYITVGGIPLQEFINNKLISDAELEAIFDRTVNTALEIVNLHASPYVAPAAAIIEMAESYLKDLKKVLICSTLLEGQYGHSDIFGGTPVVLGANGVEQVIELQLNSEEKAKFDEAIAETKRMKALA
Calcium-dependent protein kinase 4 (Plasmodium falciparum (isolate 3D7)), sequence (Q8IBS5 whole entry, looked up): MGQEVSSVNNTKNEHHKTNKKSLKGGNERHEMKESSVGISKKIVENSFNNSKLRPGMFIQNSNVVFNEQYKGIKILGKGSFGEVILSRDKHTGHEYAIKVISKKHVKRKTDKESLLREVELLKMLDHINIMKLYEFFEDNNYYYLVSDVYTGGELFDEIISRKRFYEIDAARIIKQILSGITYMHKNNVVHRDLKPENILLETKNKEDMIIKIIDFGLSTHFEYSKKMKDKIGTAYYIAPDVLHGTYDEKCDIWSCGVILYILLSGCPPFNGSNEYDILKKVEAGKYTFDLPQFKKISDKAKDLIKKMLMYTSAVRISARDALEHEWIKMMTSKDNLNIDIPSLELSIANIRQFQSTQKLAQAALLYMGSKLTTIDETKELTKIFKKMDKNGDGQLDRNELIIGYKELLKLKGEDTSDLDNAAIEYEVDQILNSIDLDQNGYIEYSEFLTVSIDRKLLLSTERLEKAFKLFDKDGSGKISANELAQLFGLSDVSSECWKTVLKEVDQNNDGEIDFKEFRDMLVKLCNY
Calcium-dependent protein kinase 1 (Plasmodium falciparum (isolate 3D7)), sequence (P62344 whole entry, looked up): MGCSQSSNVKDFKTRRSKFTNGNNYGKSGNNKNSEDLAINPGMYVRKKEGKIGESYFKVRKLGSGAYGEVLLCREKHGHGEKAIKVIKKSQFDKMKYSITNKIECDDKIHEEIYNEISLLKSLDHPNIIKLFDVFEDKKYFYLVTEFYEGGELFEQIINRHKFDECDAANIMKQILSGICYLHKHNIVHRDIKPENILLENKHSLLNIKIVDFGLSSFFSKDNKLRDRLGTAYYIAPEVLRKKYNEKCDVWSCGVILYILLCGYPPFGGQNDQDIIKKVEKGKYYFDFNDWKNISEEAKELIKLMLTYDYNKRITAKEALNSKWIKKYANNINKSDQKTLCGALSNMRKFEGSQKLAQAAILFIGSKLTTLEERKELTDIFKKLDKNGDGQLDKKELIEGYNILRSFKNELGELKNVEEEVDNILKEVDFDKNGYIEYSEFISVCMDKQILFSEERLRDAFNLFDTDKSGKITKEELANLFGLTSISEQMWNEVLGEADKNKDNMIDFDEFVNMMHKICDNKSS
Plasmodium falciparum protein kinase 6 (PK6, PF3D7_1337100), sequence (Q8IDW1 1-305): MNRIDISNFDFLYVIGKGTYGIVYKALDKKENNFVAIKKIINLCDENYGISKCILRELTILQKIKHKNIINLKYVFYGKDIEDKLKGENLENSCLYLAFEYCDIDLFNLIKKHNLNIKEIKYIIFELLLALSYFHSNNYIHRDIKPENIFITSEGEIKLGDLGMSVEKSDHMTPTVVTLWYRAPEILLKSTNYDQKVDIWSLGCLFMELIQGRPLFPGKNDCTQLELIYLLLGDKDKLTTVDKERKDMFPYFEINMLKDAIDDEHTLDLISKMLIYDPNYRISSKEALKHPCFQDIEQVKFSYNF
Protein kinase 7 (PK7), Plasmodium falciparum 3D7 (PF3D7_0213400), sequence (Q7YTF7 1-343): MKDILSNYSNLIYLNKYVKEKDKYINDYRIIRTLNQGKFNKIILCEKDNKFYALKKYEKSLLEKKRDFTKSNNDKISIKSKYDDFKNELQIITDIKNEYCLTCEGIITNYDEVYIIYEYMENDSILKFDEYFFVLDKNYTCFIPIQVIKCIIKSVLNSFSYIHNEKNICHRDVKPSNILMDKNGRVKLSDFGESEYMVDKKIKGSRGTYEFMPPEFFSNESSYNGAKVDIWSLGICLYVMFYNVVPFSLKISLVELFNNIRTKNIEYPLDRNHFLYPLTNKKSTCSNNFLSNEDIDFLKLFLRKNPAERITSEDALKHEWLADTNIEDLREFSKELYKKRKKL

Take `CS(=O)(=O)Nc1ccc(-c2cnc3[nH]cc(-c4ccc(C(=O)O)cc4)c3c2)cc1`: the growth inhibition in assay [1] is 45%; in assay [4], 95% (active). The inhibition (usually the change of the read-out against control, counted positive when it falls) in assay [2] was -15%; in assay [3], -1%. The outcome in assay [5], in assay [6], in assay [7] and in assay [8] was inactive.
Turning to `O=C(NC1CCCc2ccccc21)[C@@H]1CCCN1C(=O)c1ccc(O)c(-c2ccc(Cl)c(Cl)c2)c1` (stereo not given in full), the growth inhibition in assay [1] and in assay [4] was 99% (active) in each case. Besides, the inhibition in assay [2] was -6%; in assay [3], -2%. The outcome in assay [5], in assay [6], in assay [7] and in assay [8] was inactive.
As for `CCOc1cc(C)ccc1C1CCN(CCCCNC(=O)c2cccc(-c3ccc(C(F)(F)F)cc3)c2)CC1`, the values for the growth inhibition in assay [1] and in assay [4] were 55% (active) and 99% (active), respectively. Also, the inhibition in assay [2] is 39%; in assay [3], 2%. For the same compound, the result in assay [5], in assay [6], in assay [7] and in assay [8] was inactive.
In the case of `NC(=O)c1ccc(NCC(=O)Nc2cccc(-c3cccc(-c4nc5ccc(F)cc5[nH]4)c3)c2)cc1`, the results for the growth inhibition in assay [1] and in assay [4] were 32% and 97% (active), respectively. Further, the inhibition was 15% in assay [2] and -3% in assay [3]. Further, the outcome in assay [5], in assay [6], in assay [7] and in assay [8] was inactive.
In the case of `COc1c(C2CCN(CCCCNC(=O)c3cc(-c4ccc(C#N)cc4)n[nH]3)CC2)ccc2c1CCCC2`, the growth inhibition was 15% in assay [1] and 86% (active) in assay [4]. Besides, the inhibition in assay [2] is 36%; in assay [3], -6%. The outcome in assay [5], in assay [6], in assay [7] and in assay [8] was inactive.
Regarding `O=C(NCCN1CCCC1)N1CCCN(c2ncnc3cc(-c4ccc(F)cc4)sc23)CC1`, the growth inhibition was 19% in assay [1] and 81% (active) in assay [4]. Besides, the inhibition in assay [2] and in assay [3] was 5% each time. Further, the result in assay [5], in assay [6], in assay [7] and in assay [8] was inactive.
`FC(F)(F)Oc1ccc(-c2cnc3ccc(NCc4ccncc4)nn23)cc1`: the results for the growth inhibition in assay [1] and in assay [4] were 54% (active) and 97% (active), respectively. The inhibition in assay [2] was 19%; in assay [3], -3%. The outcome in assay [5], in assay [6], in assay [7] and in assay [8] was inactive.
Turning to `O=C(/C=C/c1c(Cl)cccc1Cl)NC1CCC(CN2CCC(Cc3cc4ccccc4[nH]3)CC2)CC1` (stereo not given), the figures for the growth inhibition in assay [1] and in assay [4] were 17% and 91% (active), respectively. The results for the inhibition in assay [2] and in assay [3] were 97% (active) and -1%, respectively. In addition, the outcome in assay [5], in assay [6], in assay [7] and in assay [8] was inactive.
For `N#Cc1cccc(C(=O)Nc2cccc(-c3ccc(CN4CCC(O)CC4)cc3)c2)c1`, the values for the growth inhibition in assay [1] and in assay [4] were 2% and 86% (active), respectively. Further, the inhibition is 15% in assay [2] and 1% in assay [3]. Further, the outcome in assay [5], in assay [6], in assay [7] and in assay [8] was inactive.
With `COc1cc(NC(=O)/C=C/c2cc(F)cc(F)c2F)cc(OCCN2CCCCC2)c1`, the figures for the growth inhibition in assay [1] and in assay [4] were 80% (active) and 102% (active), respectively. Further, the inhibition in assay [2] was 10%; in assay [3] it was 0%. The result in assay [5], in assay [6], in assay [7] and in assay [8] was inactive.
Turning to `c1cc(CNC2CCN(CC3CCCCC3)CC2)cc(-n2ccnc2)c1`, the growth inhibition in assay [1] is 97% (active); in assay [4], 102% (active). Also, the inhibition was 3% in assay [2] and 1% in assay [3]. The result in assay [5], in assay [6], in assay [7] and in assay [8] was inactive.
Take `CCOC(=O)c1c(NC(=O)c2ccccc2)sc2c(O)c(CNC3CCCCC3)ccc12`: the growth inhibition in assay [1] was 98% (active); in assay [4] it was 99% (active). In addition, the inhibition in assay [2] is 6%; in assay [3] it was 1%. The result in assay [5], in assay [6], in assay [7] and in assay [8] was inactive.
Regarding `Cc1ccc(NC(=O)Nc2ccccc2F)cc1-c1ccc(C(=O)Nc2ccncc2)cc1`, the growth inhibition is 54% (active) in assay [1] and 99% (active) in assay [4]. Further, the inhibition in assay [2] was 36%; in assay [3] it was 3%. In addition, the outcome in assay [5], in assay [6], in assay [7] and in assay [8] was inactive.
For `Fc1ccc2nc(-c3ccc(-c4cccc(CN5CCC(CCN6CCCCC6)CC5)c4)cc3)[nH]c2c1`, the growth inhibition in assay [1] was 100% (active); in assay [4], 101% (active). For the same compound, the results for the inhibition in assay [2] and in assay [3] were 96% (active) and 5%, respectively. In addition, the outcome in assay [5], in assay [6], in assay [7] and in assay [8] was inactive.
For `CC(CN(C)C)C(=O)Nc1ccc(-c2ccc(-c3nc4ccc(C(F)(F)F)cc4[nH]3)cc2)cc1` (stereo not given), the results for the growth inhibition in assay [1] and in assay [4] were 93% (active) and 101% (active), respectively. For the same compound, the inhibition in assay [2] was 14%; in assay [3], 2%. Moreover, the outcome in assay [5], in assay [6], in assay [7] and in assay [8] was inactive.
As to `COc1ccc2nccc([C@@H](O)CN3CCC(NCCOc4cc(F)cc(F)c4)CC3)c2c1`, the growth inhibition in assay [1] is 86% (active); in assay [4] it was 101% (active). In addition, the inhibition in assay [2] is 10%; in assay [3], -3%. The outcome in assay [5], in assay [6], in assay [7] and in assay [8] was inactive.
Regarding `CCOc1ccc2nc(C)cc(NN=Cc3cccc(C)n3)c2c1`, the results for the growth inhibition in assay [1] and in assay [4] were 73% (active) and 99% (active), respectively. Besides, the inhibition in assay [2] is 6%; in assay [3] it was 0%. Moreover, the result in assay [5], in assay [6], in assay [7] and in assay [8] was inactive.
For the compound `COc1ccc(-c2ccc(NC(=O)c3ccc(C#N)cc3)cc2)cc1CN1CCCC1`, the growth inhibition is 51% (active) in assay [1] and 95% (active) in assay [4]. In addition, the inhibition in assay [2] was 40%; in assay [3], 5%. The outcome in assay [5], in assay [6], in assay [7] and in assay [8] was inactive.
In the case of `O=c1cc(NCC2(CNCc3cn(Cc4ccccc4)c4ccccc34)CCCCC2)[nH]c2ccccc12`, the growth inhibition is 56% (active) in assay [1] and 100% (active) in assay [4]. Besides, the inhibition in assay [2] was 27%; in assay [3], 1%. For the same compound, the result in assay [5], in assay [6], in assay [7] and in assay [8] was inactive.
For the compound `Cc1cc(N[C@@H](Cc2ccccc2)C(=O)Nc2ccccc2)nc(NCC2CCCCC2)n1`, the growth inhibition is 55% (active) in assay [1] and 98% (active) in assay [4]. Moreover, the inhibition was 12% in assay [2] and 1% in assay [3]. Further, the outcome in assay [5], in assay [6], in assay [7] and in assay [8] was inactive.
